Among all 310,000 compounds or so, about 14,000 (4.5%) showed an effect of 50% or more. The effect is printed as a negative number. For the sample, strong results were picked, then their nearest neighbours and some compounds at random.
biological target: human ether-à-go-go-related gene (hERG) potassium channel (human, UniProt Q12809); assay: primary screen, population patch clamp on CHO cells stably expressing hERG; higher = less effect of the substance
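Further: peak tail current of the secondary pulse compared with the same well before compound.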

Sequence of human ether-à-go-go-related gene (hERG) potassium channel (Q12809 whole entry, looked up): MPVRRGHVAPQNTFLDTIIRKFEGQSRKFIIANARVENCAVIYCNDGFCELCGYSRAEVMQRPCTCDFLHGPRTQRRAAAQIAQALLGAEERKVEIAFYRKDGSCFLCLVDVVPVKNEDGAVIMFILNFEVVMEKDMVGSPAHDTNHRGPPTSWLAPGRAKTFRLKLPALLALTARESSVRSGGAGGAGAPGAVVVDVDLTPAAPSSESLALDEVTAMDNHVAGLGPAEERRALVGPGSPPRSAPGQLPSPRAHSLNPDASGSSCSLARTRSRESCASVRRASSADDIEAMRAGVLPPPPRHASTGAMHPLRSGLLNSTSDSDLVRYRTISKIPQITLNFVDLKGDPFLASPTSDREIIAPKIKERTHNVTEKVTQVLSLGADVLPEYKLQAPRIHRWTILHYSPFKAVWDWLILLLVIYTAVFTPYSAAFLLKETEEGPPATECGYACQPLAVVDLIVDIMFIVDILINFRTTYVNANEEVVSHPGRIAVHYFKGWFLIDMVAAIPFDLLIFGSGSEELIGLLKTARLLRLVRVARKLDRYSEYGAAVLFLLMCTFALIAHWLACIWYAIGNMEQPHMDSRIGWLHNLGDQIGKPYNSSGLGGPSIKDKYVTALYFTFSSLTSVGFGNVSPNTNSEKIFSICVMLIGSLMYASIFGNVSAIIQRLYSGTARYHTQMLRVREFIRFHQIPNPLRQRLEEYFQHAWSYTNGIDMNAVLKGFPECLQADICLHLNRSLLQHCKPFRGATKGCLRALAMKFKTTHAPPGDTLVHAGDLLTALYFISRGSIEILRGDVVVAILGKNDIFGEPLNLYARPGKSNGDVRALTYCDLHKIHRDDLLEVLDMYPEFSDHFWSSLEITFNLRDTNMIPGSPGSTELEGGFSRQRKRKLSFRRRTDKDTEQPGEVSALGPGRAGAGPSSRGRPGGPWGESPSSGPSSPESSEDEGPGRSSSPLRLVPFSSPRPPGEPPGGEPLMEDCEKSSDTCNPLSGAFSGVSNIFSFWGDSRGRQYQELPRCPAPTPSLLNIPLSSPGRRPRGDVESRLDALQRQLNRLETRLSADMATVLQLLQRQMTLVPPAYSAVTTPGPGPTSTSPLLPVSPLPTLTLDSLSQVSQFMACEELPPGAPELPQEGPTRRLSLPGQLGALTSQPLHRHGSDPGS

Structure (SMILES) | hERG current change (%, negative = inhibition) at 10uM [%]
CN(c1ccccc1)c1nc(-n2ccnc2)nc(-n2ccnc2)n1 | -67.7
CCC(C(=O)NCc1ccc(C)cc1)c1ccccc1 (centres unmarked) | -1.35
CC(C)N1CCC(N2CCN(C/C=C/c3ccc(F)cc3)CC2CCO)CC1 (centres unmarked) | -6.87
CCOC(=O)C1=C(CC)Nc2ccccc2N=C1NC(=O)c1oc2ccccc2c1C | 12.6
Cc1ccc(NC(=O)CSc2nc3ccccc3c(=O)n2CCCC(=O)N2CCCC2)cc1 | -44.5
CCOC(=O)c1cc2c(=O)n3ccccc3nc2n(Cc2ccco2)c1=NC(=O)c1ccccc1OC | -68.9
CC(Oc1cc2oc(=O)c3c(c2cc1Cl)CCCC3)C(=O)NCc1ccncc1 (centres unmarked) | -41.8
CCOC(=O)C(=NC(C)CC)NNc1cccc(C(F)(F)F)c1 (centres unmarked) | -1.86
O=C(O)CC1c2ccccc2CCN1S(=O)(=O)c1ccc(F)cc1 (centres unmarked) | 8.32
COc1ccc(NC(=O)c2ccc(S(=O)(=O)N3CCCC3)cc2)cc1OC | -158
CN(Cc1ccccc1)C(=O)CN1C(=O)NC2(CCCCCCC2)C1=O | -11.7
CCN(CC)S(=O)(=O)c1ccc(Cl)c(NC(=O)COC(=O)c2ccc(O)cc2)c1 | -21.4
Cc1sc2ncnc(N/N=C/c3ccc(O)cc3)c2c1C | 2.28
O=C(NCCO)c1ccc(Oc2ccc(C(F)(F)F)cc2[N+](=O)[O-])cc1 | -0.131
CC(=O)Nc1ccc2nc(CN3CCN(CC(C)C)C(CCO)C3)ccc2c1 (centres unmarked) | 17
COc1ccccc1Nc1nc(N)nc(CSC(=S)N2CCC(C)CC2)n1 | -13.7
CSc1ccccc1NC(=O)Cc1ccc(Br)cc1 | -10.2
Cc1nn(Cc2ccc(Cl)cc2Cl)c(C)c1NC(=O)Cn1nc([N+](=O)[O-])c(Cl)c1C | 1.33
O=C(CN1CCCC1)Nc1ccc(Cl)cc1C(=O)c1ccccc1.O=C(O)C(=O)O | -46.8
Cc1ccc(CN2CCN(Cc3cccn3-c3nccs3)CC2CCO)cc1 (centres unmarked) | -77.3
Cc1c(O)ccc2c(O)c(NC(=O)c3ccc4c(c3)CCC(C)(C)O4)c(=O)oc12 | 6.09
O=C(O)c1ccc(COCC(F)(F)C(F)F)o1 | 16

Structure (SMILES) | hERG current change (%, negative = inhibition) at 10uM [%]
O=C(COc1ccccc1)NCc1ccccc1 | 4.64
O=C(CCc1ccccc1)NNC(=O)Nc1ccccc1 | 1.26
COC(=O)CNC(c1ccccc1)c1cc(Br)ccc1NC(=O)CCN1CCOCC1 (centres unmarked) | -31.7
COc1ccccc1CN(C)C(=O)c1ccccc1Sc1ccccc1C#N | -25
CCCCCCCCCC(=O)N/N=C(\C)c1cccnc1 | 9.29
S=C(c1ccc(-c2cccc(Cl)c2)o1)N1CCOCC1 | 2.46
Cc1nc2c(nnn2Cc2ccccc2)c(=O)n1-c1ccccc1 | 0.475
CCOC(=O)C1(Cc2ccccc2)CCCN(CCO)C1 (centres unmarked) | 6.18
Nc1ccc(NC(=O)c2ccccc2)c2c1C(=O)c1ccccc1C2=O | 2.65
O=C(CN1CCN(CCO)CC1)Nc1ccc(Cl)cc1C(=O)c1ccccc1 | -72.8
Clc1ccc2c(c1)C(c1ccccc1Cl)=NCc1nnc(N3CCN(CCSc4ccccc4)CC3)n1-2.O.O=C(O)/C=C/C(=O)O | -66.5
CCN1CSC(=S)N(Cc2ccccc2)C1 | 12.2
O=C1OC(c2ccc(Br)cc2)=N/C1=C\N1CC2CC(C1)c1cccc(=O)n1C2 (centres unmarked) | -45.2
O=[N+]([O-])c1ccc(OCC(O)CN2CCN(c3ccccc3F)CC2)cc1 (centres unmarked) | -75.3
CC(=O)N1CCN(C(=O)c2cccc(S(=O)(=O)N3CCN(c4ccc(F)cc4)CC3)c2)CC1 | -20.1
CCn1c(C)nc2cc(S(N)(=O)=O)ccc21 | 21.9
CCc1cc2c(SCC(=O)NCC3CCCO3)ncnc2s1 (centres unmarked) | -1.05
CCc1ccccc1SCc1noc(C(=O)NCC2CCCO2)c1C(=O)O (centres unmarked) | 2.36
CCC1CCCCN1c1nc2c(C=O)c(C)nn2c2ccccc12 (centres unmarked) | -12
CN1/C(=C/C=C(C#N)C#N)C=Cc2ccccc21 | 11.5
N#Cc1ccccc1OCc1cccc(S(=O)(=O)N2CCOCC2)c1 | -38.9
CC(=O)NC(CC(=O)Nc1cccc(S(=O)(=O)N2CCCCC2)c1)c1ccccc1 (centres unmarked) | -1.76

Reference: article PMC4336329 (PLoS ONE, 2015)
